Assay results published in PubChem BioAssay.
The source made the active and inactive calls. Unless noted, the rule behind the calls is not given here.

Assays:
[1] = anti-His antibody binders, primary screen, artefact control for SMM control protein annotation, biochemical, small-molecule microarray, 635 nm fluorescence (AID 1128); details: anti-His Alexa647 antibody binding, higher = more signal;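 note: score merges feature fluorescence with signal-to-noise for each printed compound spot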
[2] = test system: Human papillomavirus type 1a E7 protein (residues 1-88); test: HPV1a E7 small-molecule binders, primary screen, biochemical, small-molecule microarray, residues 1-88, 635 nm (AID 1129); details: small-molecule microarray binding, fluorescence 635 nm; higher = more signal
[3] = target: Focal adhesion kinase 1 (Homo sapiens) (UniProt Q05397); test: small-molecule microarray binders of FAK, primary screen, biochemical, 635/667 nm fluorescence, BSA, DTT (AID 1130); details: PTK2 binding, 635 nm fluorescence, higher = more signal;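 note: composite of spot emission at 667 nm and signal to noise over triplicate slides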
Focal adhesion kinase 1 (Homo sapiens), sequence (Q05397 whole entry, looked up): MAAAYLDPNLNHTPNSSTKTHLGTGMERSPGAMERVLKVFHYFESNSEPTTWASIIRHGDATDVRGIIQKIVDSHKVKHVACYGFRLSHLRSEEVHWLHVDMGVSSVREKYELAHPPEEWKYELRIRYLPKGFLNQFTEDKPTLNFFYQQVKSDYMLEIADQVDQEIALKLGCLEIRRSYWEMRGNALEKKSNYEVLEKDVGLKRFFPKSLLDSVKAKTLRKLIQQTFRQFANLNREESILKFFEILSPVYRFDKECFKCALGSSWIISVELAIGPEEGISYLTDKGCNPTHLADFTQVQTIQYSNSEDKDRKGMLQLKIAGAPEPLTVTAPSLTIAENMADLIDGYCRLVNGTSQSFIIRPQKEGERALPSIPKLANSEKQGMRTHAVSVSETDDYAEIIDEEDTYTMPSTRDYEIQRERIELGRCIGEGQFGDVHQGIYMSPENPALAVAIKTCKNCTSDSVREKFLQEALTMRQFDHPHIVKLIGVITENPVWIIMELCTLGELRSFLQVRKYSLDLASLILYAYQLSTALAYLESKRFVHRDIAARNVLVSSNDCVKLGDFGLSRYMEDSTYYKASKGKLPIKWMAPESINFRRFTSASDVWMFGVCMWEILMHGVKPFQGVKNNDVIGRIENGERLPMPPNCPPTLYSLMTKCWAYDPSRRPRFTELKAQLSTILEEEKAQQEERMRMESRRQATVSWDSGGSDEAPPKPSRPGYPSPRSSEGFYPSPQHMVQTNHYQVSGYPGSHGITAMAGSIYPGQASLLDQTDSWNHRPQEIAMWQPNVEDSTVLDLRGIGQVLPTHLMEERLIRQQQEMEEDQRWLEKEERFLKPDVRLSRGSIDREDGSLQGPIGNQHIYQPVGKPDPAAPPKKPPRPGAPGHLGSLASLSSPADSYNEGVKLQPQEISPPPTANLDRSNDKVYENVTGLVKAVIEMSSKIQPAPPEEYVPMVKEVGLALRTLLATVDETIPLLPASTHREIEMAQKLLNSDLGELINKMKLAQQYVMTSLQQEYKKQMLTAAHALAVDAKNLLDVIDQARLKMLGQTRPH

[4] = test system: Fibrinogen (Alexa647-labelled); test: fibrinogen binders on compound microarrays, profiling panel, artefact control for SMM control-protein annotation, biochemical, small-molecule microarray, 635/667 nm fluorescence (AID 1131); details: fibrinogen-A647 binding fluorescence, higher = more signal;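 note: z-score merges 667 nm fluorescence with per-spot signal-to-noise over triplicate slides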
[5] = target: Follistatin (Homo sapiens) (UniProt P19883); test: follistatin binders on small-molecule microarrays, primary screen, biochemical, small-molecule microarray, 635/667 nm fluorescence (AID 1132); details: FST binding, 635 nm fluorescence, higher = more signal
Follistatin (Homo sapiens), sequence (P19883 whole entry, looked up): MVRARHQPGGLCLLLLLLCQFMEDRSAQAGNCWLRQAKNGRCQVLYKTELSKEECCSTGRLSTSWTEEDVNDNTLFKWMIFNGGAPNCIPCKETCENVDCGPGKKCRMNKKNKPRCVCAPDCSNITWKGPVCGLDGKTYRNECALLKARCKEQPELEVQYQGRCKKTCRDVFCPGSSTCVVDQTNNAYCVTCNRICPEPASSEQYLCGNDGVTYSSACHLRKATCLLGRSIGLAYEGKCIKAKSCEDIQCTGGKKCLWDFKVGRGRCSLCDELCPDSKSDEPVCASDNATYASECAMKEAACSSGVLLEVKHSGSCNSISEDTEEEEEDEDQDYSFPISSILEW

[6] = target: Fibroblast growth factor 2 (Homo sapiens) (UniProt P09038); test: FGF2 binders on small-molecule microarrays, primary screen, biochemical, small-molecule microarray, 635/667 nm fluorescence (AID 1133); details: small-molecule microarray binding, FGF2, fluorescence 635/667; higher = more signal
Fibroblast growth factor 2 (Homo sapiens), sequence (P09038 whole entry, looked up): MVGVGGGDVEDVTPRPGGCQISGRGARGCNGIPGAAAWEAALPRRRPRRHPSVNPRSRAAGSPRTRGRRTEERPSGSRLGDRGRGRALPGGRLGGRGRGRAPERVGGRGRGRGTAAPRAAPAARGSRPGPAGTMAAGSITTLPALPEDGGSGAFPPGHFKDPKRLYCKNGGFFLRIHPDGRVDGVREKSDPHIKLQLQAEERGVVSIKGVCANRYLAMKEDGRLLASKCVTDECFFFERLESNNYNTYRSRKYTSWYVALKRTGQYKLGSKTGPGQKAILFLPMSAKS

[7] = mitochondrial membrane potential change in A549 cells, profiling panel, cell-based, JC-1 fluorescence, basal, 24 h, 100 nL (AID 1138); details: higher = more signal;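 note: A549 lung adenocarcinoma cells under basal conditions with no added stimulus; test concentration not given here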
Lefty1 = Lefty1 binders on small-molecule microarrays, primary screen, biochemical, small-molecule microarray, 635/667 nm fluorescence (AID 1139); details: small-molecule microarray binding, fluorescence 635/667; higher = more signal
[8] = test system: wheat germ agglutinin (Triticum aestivum), Alexa647-labelled; test: wheat germ agglutinin binders on compound microarrays, profiling panel, artefact control for SMM control-protein annotation, biochemical, small-molecule microarray, 635/667 nm fluorescence (AID 1140); details: WGA-A647 binding, 635 nm fluorescence, higher = more signal;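 note: score merges 667 nm feature emission with signal to noise over triplicate slides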
[9] = target: Luciferin 4-monooxygenase (Photinus pyralis) (UniProt P08659); test: firefly luciferase enzyme inhibitors, primary screen, biochemical, luminescence, purified enzyme, 2006 set (AID 1141); details: SteadyGlo luminescence, 30 min, higher = more signal, called active from +8 up or from −8 down;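 note: cell-free assay with purified firefly luciferase at 100 ng per well in PBS; test concentration not given here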
Luciferin 4-monooxygenase (Photinus pyralis), sequence (P08659 whole entry, looked up): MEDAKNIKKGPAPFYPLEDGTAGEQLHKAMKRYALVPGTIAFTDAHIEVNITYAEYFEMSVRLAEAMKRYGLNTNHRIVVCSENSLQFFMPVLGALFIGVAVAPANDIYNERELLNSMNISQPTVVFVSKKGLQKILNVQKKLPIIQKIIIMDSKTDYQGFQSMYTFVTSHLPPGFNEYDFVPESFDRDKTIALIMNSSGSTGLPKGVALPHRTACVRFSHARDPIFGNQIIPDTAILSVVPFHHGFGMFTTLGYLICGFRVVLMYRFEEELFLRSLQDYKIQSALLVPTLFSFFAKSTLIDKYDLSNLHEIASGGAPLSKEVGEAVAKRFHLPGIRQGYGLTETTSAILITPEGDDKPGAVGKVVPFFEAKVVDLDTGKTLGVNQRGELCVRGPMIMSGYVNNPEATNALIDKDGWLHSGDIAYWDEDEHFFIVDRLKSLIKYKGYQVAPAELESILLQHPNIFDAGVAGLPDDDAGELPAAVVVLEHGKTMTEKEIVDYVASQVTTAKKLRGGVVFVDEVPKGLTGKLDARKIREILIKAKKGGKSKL

[10] = test system: Wnt5a (protein binding on small-molecule microarray); test: Wnt5a binders on small-molecule microarray, primary screen, biophysical, 635/667 nm fluorescence (AID 1142); details: 635 nm fluorescence, higher = more signal;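 note: fluorescence read at 667 nm with signal to noise per printed feature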
[11] = cell viability in Huh7 cells, primary screen, cytotoxicity control for HCV replication inhibitor project, CellTiter-Glo luminescence, basal, 48 h (AID 1143); details: Huh7 HCV replicon, higher = more signal, called active from +8 up or from −8 down;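 note: Huh7 hepatoma cells carrying a hepatitis C replication reporter with no stimulus; test concentration not given here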
[12] = P. aeruginosa biofilm formation inhibitors, primary screen, PAO1 strain, BacTiter-Glo luminescence, LB-PBS (AID 1144); details: 12 h, higher = more signal
[13] = CREB reporter modulators without forskolin, primary screen, cell-based, PC12, CRE-LacZ reporter, unstimulated (AID 1145); details: no forskolin, luminescence, 4.5 h, higher = more signal, called active from +8 up or from −8 down
[14] = CREB reporter modulators under forskolin, primary screen, cell-based, PC12, CRE-LacZ reporter, forskolin-stimulated (AID 1146); details: luminescence, 4.5 h, higher = more signal, called active from +8 up or from −8 down;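 note: PC12 cells with 6xCRE LacZ reporter stimulated by forskolin 10 µM; beta-galactosidase reporter signal reflecting CREB driven transcription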
[15] = target: Streptavidin (Streptomyces avidinii) (UniProt P22629); test: streptavidin binders on small-molecule microarray, primary screen, artefact control for SMM compound annotation, biophysical, 635/667 nm fluorescence (AID 1147); details: streptavidin binding, higher = more signal;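 note: signal reflects streptavidin binding to arrayed compounds as a control protein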
Streptavidin (Streptomyces avidinii), sequence (P22629 whole entry, looked up): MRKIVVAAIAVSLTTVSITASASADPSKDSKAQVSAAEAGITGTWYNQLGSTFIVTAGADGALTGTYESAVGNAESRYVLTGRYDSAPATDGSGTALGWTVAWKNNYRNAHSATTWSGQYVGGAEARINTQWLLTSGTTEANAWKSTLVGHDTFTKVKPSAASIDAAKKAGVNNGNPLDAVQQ

[16] = small-molecule binders of probe aInhba, primary screen, biochemical, small-molecule microarray, 635/667 nm fluorescence (AID 1148); details: higher = more signal;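 note: score merges 667nm spot fluorescence with signal-to-noise for antibody binding to printed compounds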
Torsin-1A (Homo sapiens) [17] = target: Torsin-1A (Homo sapiens) (UniProt O14656); test: torsin A binders from cell lysate, primary screen, small-molecule microarray, wild-type, 635/667 nm (AID 1149); details: COS7 hTOR1A-WT lysate, 635 nm fluorescence, higher = more signal
Torsin-1A (Homo sapiens), sequence (O14656 whole entry, looked up): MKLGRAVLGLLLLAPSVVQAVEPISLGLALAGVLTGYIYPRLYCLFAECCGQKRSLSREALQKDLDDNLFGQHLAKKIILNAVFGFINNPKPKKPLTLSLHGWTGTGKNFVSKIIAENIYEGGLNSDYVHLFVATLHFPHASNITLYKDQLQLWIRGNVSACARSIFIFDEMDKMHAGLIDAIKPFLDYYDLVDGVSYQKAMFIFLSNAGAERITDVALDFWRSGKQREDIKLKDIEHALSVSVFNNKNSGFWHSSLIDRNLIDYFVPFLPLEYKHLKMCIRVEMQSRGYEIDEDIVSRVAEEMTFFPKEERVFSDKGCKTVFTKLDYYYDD

Torsin-1A (Homo sapiens) [18] = target: Torsin-1A (Homo sapiens) (UniProt O14656); test: small-molecule binders of mutant TOR1A in lysate, primary screen, cell lysate, small-molecule microarray, COS7 lysate, 635/667 nm fluorescence (AID 1150); details: COS7 hTOR1A mutant lysate, 635 nm fluorescence, higher = more signal;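 note: score pools 667 nm emission and signal to noise measuring lysate protein binding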
[19] = test system: Sonic hedgehog protein (Shh); test: small-molecule binders of Shh protein, primary screen, biochemical, small-molecule microarray, 635/667 nm fluorescence (AID 1151); details: small-molecule microarray binding, 635 nm fluorescence; higher = more signal;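 note: Shh protein binding to compounds spotted on small-molecule microarray slides; score combines spot fluorescence intensity with signal-to-noise across triplicate slides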

Row | Structure (SMILES) | composite z-score [1] | composite z-score [2] | composite z-score [3] | composite z-score [4] | composite z-score [5] | composite z-score [6] | z-score [7] | composite z-score (Lefty1) | composite z-score [8] | z-score [9] | composite z-score [10] | z-score [11] | z-score [12] | z-score [13] | z-score [14] | composite z-score [15] | composite z-score [16] | composite z-score (Torsin-1A (Homo sapiens) [17]) | composite z-score (Torsin-1A (Homo sapiens) [18]) | composite z-score [19]
1 | CC(C)C[C@H]1NC(=O)C([C@@H](C)OCc2ccccc2)NC(=O)[C@@]23C(=O)N[C@@H](Cc4ccccc4)C2[C@H](C)[C@@]2(C)O[C@H]2C3/C=C/C/C=C\CNC1=O (stereo not given in full) | 1.42 | 1 | 0.231 | 0.504 | 1.24 | 0.434 | 0.487 | 1.01 | 0.999 | -0.53 (inactive) | 0.0872 | -1.63 (inactive) | 0.727 (inactive) | 0.839 (inactive) | -0.566 (inactive) | 0.0874 | 0.242 | -0.125 | 0.519 | 1.62
2 | C=CCOC(=O)[C@@H]1[C@H]2C(=O)O[C@H](c3ccccc3)[C@H](c3ccccc3)N2[C@H](c2ccc(OCCOC(=O)[C@H]3C[C@H]4C(=O)N5CCC[C@H]5C(=O)N4[C@H]3c3cccc(OCCO)c3)cc2)[C@@]12C(=O)Nc1ccc(I)cc12 | 1.04 | 0.994 | 0.746 | 0.241 | 1.4 | 1.38 | -1.32 | 1.44 | 0.555 | 0.0266 (inactive) | 0.473 | 0.0351 (inactive) | -0.699 (inactive) | 0.545 (inactive) | -0.206 (inactive) | 0.502 | -0.0552 | 0.438 | 0.618 | 1.97
3 | CN1C(=O)C2C(C1=O)C1C=C(c3ccc(CO)cc3)C2C(C2CC2)N1C (stereo not given) | 0.958 | -0.164 | -0.324 | -0.578 | -0.17 | -0.124 | -0.808 | -0.617 | -0.0515 | 0.279 (inactive) | -0.283 | -0.131 (inactive) | 0.178 (inactive) | -0.219 (inactive) | 0.173 (inactive) | -0.095 | -0.128 | 0.508 | 0.286 | -0.605
4 | [N-]=[N+]=Nc1ccccc1[C@@H]1OC(c2ccc(OCCCO)cc2)=N[C@]1(Cc1ccccc1)C(=O)NCCN1CCOCC1 | 0.598 | 1.28 | 0.15 | 0.993 | 0.675 | -0.155 | -0.225 | 0.278 | 0.399 | -5.81 (inactive) | 0.458 | -5.28 (inactive) | -0.528 (inactive) | 0.4 (inactive) | -1.37 (inactive) | 1.29 | 0.347 | 0.612 | 1.25 | -0.368
5 | CC1=C([C@H](O)CCc2ccccc2)[C@H](CO)n2c(=O)n(-c3ccccc3)c(=O)n2C1 | -0.56 | -0.37 | -0.168 | -0.178 | 0.155 | 0.302 | 1.18 | 0.27 | -0.137 | -0.728 (inactive) | -0.0682 | -1.13 (inactive) | -1.21 (inactive) | 0.399 (inactive) | 0.0978 (inactive) | -0.141 | -0.202 | 0.217 | -0.485 | 0.359
6 | COc1ccc(C(=O)Nc2cccc(CN3C(=O)[C@]4(O[C@H](CC(=O)N5Cc6ccccc6C[C@H]5CO)[C@@H]([Si](C)(C)c5ccc(OC)cc5)[C@@H]4C)c4ccccc43)c2)cc1 | 1.17 | 0.481 | 0.343 | 0.368 | 1.39 | 1.7 | -0.806 | 1.59 | -0.0276 | 0.429 (inactive) | 0.711 | -3.89 (inactive) | 0.269 (inactive) | -1.07 (inactive) | -0.442 (inactive) | -0.266 | 0.114 | 0.671 | 0.701 | 2.19
7 | COc1ccc([Si](C)(C)[C@@H]2[C@@H](CC(=O)N3CCC[C@H]3CO)O[C@]3(C(=O)N(Cc4ccc(N5CCOC5=O)cc4)c4ccccc43)[C@H]2C)cc1 | 1.02 | 0.783 | 0.939 | 0.867 | 0.441 | 0.672 | 0.735 | 0.646 | 0.471 | -1.83 (inactive) | -0.014 | -3.75 (inactive) | -0.0278 (inactive) | 2.4 (inactive) | -1.2 (inactive) | 0.084 | -0.024 | 0.515 | 0.557 | 1.42
8 | O=C1C[C@@](C(=O)NCc2ccccc2)(c2ccc([N+](=O)[O-])cc2)[C@@H](c2ccc(CO)cc2)N1C1CCCCC1 | 1.25 | 1.15 | 1.02 | 0.955 | 1.12 | 1.05 | 0.966 | 0.294 | 0.706 | -0.238 (inactive) | 0.203 | -4.1 (inactive) | -0.967 (inactive) | 0.531 (inactive) | -0.932 (inactive) | -0.0057 | 0.333 | 0.944 | 0.812 | 0.998
9 | OCCCC1=CC(c2ccc(CN3CCCC3)cc2)N(Cc2cccc(OC(F)(F)F)c2)CC1 (stereo not given) | -0.299 | -0.377 | 0.213 | -0.575 | 0.611 | 0.215 | 1.17 | 0.326 | -0.227 | -0.222 (inactive) | -0.131 | -9.01 (active) | 0.697 (inactive) | -0.0884 (inactive) | 0.593 (inactive) | -0.69 | -0.0791 | 0.265 | -0.165 | 0.365
10 | O=C(O)[C@H](Cc1ccccc1)n1cc(C2(O)CCCCC2)nn1 | 0.689 | 0.357 | 0.736 | 0.52 | 0.142 | 0.278 | -0.141 | 0.676 | 0.0402 | -0.0102 (inactive) | 0.0358 | 0.316 (inactive) | 0.552 (inactive) | 0.367 (inactive) | 0.317 (inactive) | -0.338 | -0.0221 | 0.221 | 0.327 | -0.0164
